Shown are actives, neighbours in structure and some others; about 3% of the full set was active somewhere.
PAFAH1B3 FP inh: PAFAH1B3 enzyme inhibitors, primary screen, biochemical, fluorescence polarization, human. Platelet-activating factor acetylhydrolase IB subunit alpha1 (Homo sapiens), Q15102. AID 492972, 2010. recombinant PAFAH1B3, FP-rhodamine probe. inhibition, % at 3.39 µM. actives 0.28% (n = 340,000);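 active means inhibition above the screen-wide average of all tested compounds plus 3 SD, cut at about 25% in these data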;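 further: 0% = enzyme with DMSO only and 100% = wells lacking PAFAH1B3 protein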
Target sequence (Q15102 whole entry, looked up): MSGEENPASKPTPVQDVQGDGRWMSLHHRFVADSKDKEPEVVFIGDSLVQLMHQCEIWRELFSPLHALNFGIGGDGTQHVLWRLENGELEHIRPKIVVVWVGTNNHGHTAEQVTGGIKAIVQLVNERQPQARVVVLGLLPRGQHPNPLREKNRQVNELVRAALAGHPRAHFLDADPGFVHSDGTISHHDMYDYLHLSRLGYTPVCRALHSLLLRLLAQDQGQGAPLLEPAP
PP5 primary: PP5 phosphatase inhibitors, primary screen, biochemical, fluorescence. purified PP5c, OMFP substrate fluorescence. inhibition, % at 6.7 µM. actives 0.18% (n = 320,000);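 active means inhibition above the campaign's mean inhibition across all tested compounds plus 3 SD, cut at about 9.5% in these data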;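 further: 0% = DMSO only and 100% = 100 µM cantharidin control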
Fh CTSL1 inh: Fasciola hepatica cathepsin L1 inhibitors, primary screen, counter-screen for PFM18AAP inhibitor project, biochemical, QFRET, fluorogenic peptide substrate; recombinant F. hepatica cathepsin L1, Z-Leu-Arg-MCA fluorescence; actives 0.49% (n = 300,000); inhibition, % at 5.96 µM; AID 1906, 2009;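 active means inhibition above the mean of all tested compounds plus 3 SD, set per screening campaign, cut at about 17% in these data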;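 further: 0% = plate median of test compound wells and 100% = 1 µM Z-Phe-Ala-diazomethylketone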
PAFAH2 FP inh: PAFAH2 enzyme inhibitors, primary screen, biochemical, fluorescence polarization, human; Platelet-activating factor acetylhydrolase 2, cytoplasmic (Homo sapiens), Q99487; recombinant PAFAH2, FP-rhodamine activity probe; inhibition, % at 3.39 µM; actives 0.99% (n = 340,000); AID 492956, 2010;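 active means inhibition above the mean over all tested compounds plus 3 SD, cut at about 30% in these data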;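 further: inhibitors block probe labeling of enzyme so polarization drops; 0% = enzyme with DMSO and 100% = wells lacking PAFAH2 protein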
pPAFAH FP inh: pPAFAH enzyme inhibitors, primary screen, biochemical, fluorescence polarization, human. Platelet-activating factor acetylhydrolase (Homo sapiens), Q13093. recombinant pPAFAH, FP-rhodamine probe fluorescence polarization. inhibition, % at 3.39 µM. actives 1.5% (n = 330,000);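 active means inhibition above the mean inhibition across the screen plus 3 SD, cut at about 25% in these data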;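 further: inhibitors block binding of the rhodamine activity-based probe so polarization drops; 0% = enzyme with DMSO and 100% = wells lacking pPAFAH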
PAFAH1B2 FP inh: PAFAH1B2 enzyme inhibitors, primary screen, biochemical, fluorescence polarization, human; Platelet-activating factor acetylhydrolase IB subunit alpha2 (Homo sapiens), P68402; actives 1.2% (n = 340,000); AID 492953, 2010; recombinant PAFAH1B2, FP-rhodamine activity probe; inhibition, % at 3.39 µM;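 active means inhibition above the mean of all tested compounds plus 3 SD, cut at about 24% in these data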;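 further: 0% = enzyme with DMSO and 100% = wells lacking PAFAH1B2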
Target sequence (P68402 whole entry, looked up): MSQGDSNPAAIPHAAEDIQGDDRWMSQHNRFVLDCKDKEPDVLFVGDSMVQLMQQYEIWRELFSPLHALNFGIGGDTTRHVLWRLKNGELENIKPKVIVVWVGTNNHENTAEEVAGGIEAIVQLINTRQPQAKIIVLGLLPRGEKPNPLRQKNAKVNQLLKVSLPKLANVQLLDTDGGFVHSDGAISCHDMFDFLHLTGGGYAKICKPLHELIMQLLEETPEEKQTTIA
* marks the source's active call; other numbers are inactive results; nt = not tested or not shown.

SMILES	PAFAH1B3 FP inh	PP5 primary	Fh CTSL1 inh	PAFAH2 FP inh	pPAFAH FP inh	PAFAH1B2 FP inh
COc1cccc(CNC(=O)COC(=O)C2CC3CCCC(C2)C3=O)c1 (configuration not stated)	6	1	-5	-4	-1	3
O=C1CSC(=S)N1c1ccc(F)cc1	nt	-1	-3	nt	2	nt
COc1ccc([C@@H]2CC=C(C(=O)O)[C@H](c3ccc(F)cc3)N2S(=O)(=O)c2ccc(Cl)cc2)cc1	4	2	-4	4	2	29*
C[C@H]1CN(S(=O)C(C)(C)C)[C@@H](CCO)/C1=C\CCO (some centres not stated)	14	nt	nt	-4	nt	-2
Cc1ccccc1NC(=O)CCc1nnc2ccc(N3CCC4(CC3)OCCO4)nn12	6	1	1	0	-7	3
Nc1ccccc1Nc1ccccc1	-1	2	19*	-2	8	0
CC(C)(C)OC(=O)C[C@@H]1C/C=C\C[C@@H](CC(=O)N(CCO)Cc2ccccc2)C(=O)NCCOC1=O	3	nt	nt	-7	3	-1
CCOc1ccc(S(=O)(=O)N(CC)CC(=O)NCc2ccccn2)cc1C	-4	-5	4	-8	-5	-3
O=S(=O)(Nc1ccccc1)c1ccc(S(=O)(=O)N2CCCC2)cc1	1	1	nt	-1	27*	6
Cc1ccc(N2C3=C(C(=O)CC(C)(C)C3)C(c3cn(C)nc3C)C3=C2CC(C)(C)CC3=O)cc1	1	0	-4	4	27*	6
O=C(CSc1n[nH]c(-c2ccc(S(=O)(=O)N3CCCCC3)cc2)n1)Nc1nccs1	2	0	0	6	17	39*
CCC1CCC(C(=O)NC(C(=O)NCCN2CCOCC2)C(C)C)CC1 (configuration not stated)	12	-1	30*	-6	7	2
O=C1N[C@@H](Cc2ccccc2)COC(=O)[C@@H](Cc2ccc(F)cc2)C/C=C\C[C@@H]1CC(=O)N(CCO)Cc1ccccc1	-2	nt	nt	1	9	41*
O=C1C(NS(=O)(=O)c2ccc(Br)cc2)=C(N2CCCCC2)C(=O)c2ccccc21	12	1	-1	6	11	8
Cc1ccc2nc(Cl)c3nnnn3c2c1	-3	1	4	-1	2	0
CCCCNC(=O)/C=C1\Sc2ccccc2NC1=O	0	2	1	4	3	7
O=C(COC(=O)/C=C/c1ccc(Cl)cc1Cl)NCC1CCCO1 (configuration not stated)	10	nt	nt	26	27*	1
Cc1ccc(S(=O)(=O)N2CCOCC2)cc1NC(=O)COC(=O)COc1ccccc1[N+](=O)[O-]	3	nt	nt	3	3	-1
O=C(COc1ccc([N+](=O)[O-])cc1Cl)N1CCc2ccccc21	10	nt	nt	-1	10	4
O=C(O)C1C2C=CC3(CN(C/C=C/c4ccccc4)C(=O)C13)O2 (configuration not stated)	-2	0	0	8	31*	3
COc1ccc(-n2nc(C(=O)NCC(=O)NCCc3ccc(OC)c(OC)c3)c3ccccc3c2=O)cc1Cl	0	1	-1	4	-6	4
CCOC(=O)c1sc(N(Cc2ccccc2)C(=O)COC(=O)c2ccccc2O)nc1C	2	1	6	-5	9	42*
COCCn1c(N)c(N(Cc2ccccc2)C(=O)COc2ccccc2F)c(=O)[nH]c1=O	5	0	nt	3	3	5
COc1cc(/C=C/C(=O)OCC(=O)Nc2cccc(F)c2)ccc1O	11	nt	nt	93*	28*	2
CCOc1ccc(NS(=O)(=O)c2ccc(NC(C)=O)c(OC)c2)cc1	7	0	0	-5	25*	3
SMILES	PAFAH1B3 FP inh	PP5 primary	Fh CTSL1 inh	PAFAH2 FP inh	pPAFAH FP inh	PAFAH1B2 FP inh
O=C(NC(=C(Cl)Cl)S(=O)(=O)c1ccc(Cl)cc1)c1ccccc1	12	0	30*	22	-1	-2
O=C(NCCN1CCOCC1)c1ccc(/C=C2\Sc3ccccc3N(Cc3ccccc3F)C2=O)cc1	2	6	3	-8	33*	-1
COC(=O)c1cc(S(=O)(=O)NCCc2ccc(Cl)cc2)c[nH]1	2	0	-3	3	11	26*
O=C(CC(c1ccc(F)cc1)c1ccco1)Nc1nccs1 (configuration not stated)	-1	2	0	-3	3	3
COc1cc(C(=O)O[C@H]2CC(C)=CC[C@@]3(C)CC[C@@](O)(C(C)C)[C@H]23)ccc1O	-3	5	3	1	6	34*
CCOC(=O)c1cc(CC)sc1NC(=O)COC	13	0	-1	2	10	3
C[C@@H]1CN(S(=O)C(C)(C)C)[C@H](CCO)/C1=C\CCO (some centres not stated)	2	nt	nt	1	nt	8
Cc1ccc(C(=O)NCc2cccnc2)cc1S(=O)(=O)Nc1ccccc1	-7	0	-2	13	27*	0
COc1ccccc1OCC(=O)N1CCN(S(=O)(=O)c2ccc(Cl)cc2)CC1	9	nt	nt	-1	nt	22
O=C(O)CSc1nnnn1-c1ccccc1	-5	3	-6	-1	3	1
COc1cc(C(=O)NCC2(N(C)C)CCCCC2)ccc1OCc1ccccc1	2	1	2	0	2	2
COc1c(NC=O)c2c(c([N+](=O)[O-])c1OC)C(=O)OC2	18	nt	nt	-6	nt	5
C=CCNC(=O)C1CCN(S(=O)(=O)c2ccc(Br)cc2)CC1	4	0	-1	-1	4	33*
CC1(OC(=O)c2cnc3ccccc3n2)C(=O)C=C2C=C(c3ccc(C#N)cc3)OC=C2C1=O (configuration not stated)	nt	0	-3	nt	11	nt
COc1ccc(-c2ccc(/C=C(\NC(=O)c3ccccc3)C(=O)N3CCOCC3)o2)cc1	1	2	78*	10	-1	4
O=C(CN1C(=O)C2CC=CCC2C1=O)Nc1nc2ccc(F)cc2s1 (configuration not stated)	-3	-1	2	4	5	3
CC(C)Cc1ccc(C(C)C(N)=NCCc2ccccc2)cc1 (configuration not stated)	5	nt	nt	5	nt	8
Cc1ccc(S(=O)(=O)Nc2nc(C)c(C(=O)NNS(=O)(=O)c3cc(C)ccc3C)s2)cc1	9	1	2	13	14	28*
Cc1ccc(NC(=O)CN2C(=O)N/C(=C\c3ccco3)C2=O)cc1	7	nt	nt	9	5	4

Assay outcomes from PubChem.
